ALOX15 inhib = blocks human 15-lipoxygenase activity. P16050. AID 887. Potency, µM (highest dose often 57.1 µM), inactives show at the top dose activity change, negative = inhibition, most hits filed as inhibitors. purified 15hLO-1, xylenol orange hydroperoxide absorbance. 74,000 compounds, 1.4% hits; also: potency is read from the fitted curve at half-maximal effect; % is scaled to controls: 0 for no effect and ±100 for the full control effect; nearly all actives have a fitted effect of over 55% in size
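Readout: Fe(III)-xylenol orange absorbance, 573-to-405 nm ratio as reaction progress. Enzyme 40 nM purified human 15hLO-1, substrate 50 uM arachidonic acid, 6 min RT after 15 min compound preincubation; Hepes pH 7.5 buffer with Triton X-100.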
GFP derepression = derepresses silenced GFP locus in mouse C127i cells; mouse C127i GFP locus derepression, cytometry, 30 h; Potency, µM (highest dose often 46.1 µM), for inactives: at the highest dose GFP derepression (activation); 68,000 compounds, 0.09% hits; also: % of control where 0% means no effect
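Murine C127i mammary cells carrying a silenced, stably integrated CMV-driven GFP reporter were treated with compound for 30 hours at 37 C. After PBS washes, GFP-positive cells were counted by laser-scanning microplate cytometry.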
ALOX15B inhib = 15-hLO-2 (ALOX15B) enzyme inhibition. AID 881. Potency, µM (top dose mostly 57.1 µM), inactives show at the top dose activity change, negative = inhibition, usual class: inhibitors. O15296. purified 15hLO-2, xylenol orange hydroperoxide absorbance. 110,000 compounds, 0.56% hits; also: potency is read from the fitted curve at half-maximal effect; % is scaled to controls: 0 for no effect and ±100 for the full control effect; nearly all actives have a fitted effect of over 60% in size
Target sequence (O15296 whole entry, looked up): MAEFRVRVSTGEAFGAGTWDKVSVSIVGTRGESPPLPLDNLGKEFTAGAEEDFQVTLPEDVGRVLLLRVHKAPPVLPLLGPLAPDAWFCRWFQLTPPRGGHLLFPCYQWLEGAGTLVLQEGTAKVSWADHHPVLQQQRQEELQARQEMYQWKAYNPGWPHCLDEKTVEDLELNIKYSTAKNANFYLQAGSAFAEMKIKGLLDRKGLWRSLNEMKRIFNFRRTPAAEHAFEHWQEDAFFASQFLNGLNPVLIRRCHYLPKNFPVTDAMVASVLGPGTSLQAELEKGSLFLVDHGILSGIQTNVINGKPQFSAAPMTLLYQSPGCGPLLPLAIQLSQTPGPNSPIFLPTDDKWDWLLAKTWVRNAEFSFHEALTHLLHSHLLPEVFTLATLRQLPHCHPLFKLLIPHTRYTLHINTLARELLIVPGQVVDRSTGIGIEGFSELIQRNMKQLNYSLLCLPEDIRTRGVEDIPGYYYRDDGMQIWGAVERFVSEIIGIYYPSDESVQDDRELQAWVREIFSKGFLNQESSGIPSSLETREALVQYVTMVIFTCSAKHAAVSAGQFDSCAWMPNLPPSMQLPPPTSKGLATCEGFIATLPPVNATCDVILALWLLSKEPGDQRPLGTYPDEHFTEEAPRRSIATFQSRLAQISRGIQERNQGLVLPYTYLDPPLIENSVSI
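Purified human 15hLO-2 (50 nM) preincubated 15 min with compound, then 45 uM arachidonic acid for 90 min at RT in 25 mM Hepes pH 7.5, 0.01% Triton X-100. Hydroperoxide detected by Fe-xylenol orange; 573/405 nm absorbance ratio.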
HBB splicing = hemoglobin beta splicing modulation | HBB splicing reporter cell assay, activation; EGFP reporter with mutant IVS2-654 intron; response scale: normalised to 500 nM splice-correcting PNA | Potency, µM (series often up to 46.1 µM), without a hit: at the top dose activation, actives largely listed as activators | 65,000 compounds, 0.06% hits | AID 925; also: potency is read from the fitted curve at half-maximal effect; 0% is about no effect
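HeLa cells stably expressing EGFP interrupted by mutant beta-globin intron 2 (IVS2-654), 500/well in 2% FCS. Treated with compound for 2 days at 37C. Splicing correction scored as total well GFP intensity (488 nm excitation, 500-520 nm emission); 500 nM antisense PNA served as control.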
Tau fil binding = binders of human tau filaments; P10636; recombinant tau filaments, thioflavin S fluorescence, 15 h; filaments grown with octadecylsulfate alongside compound; Potency, µM (top dose mostly 57.1 µM), inactives show at the highest dose activity change, negative = inhibition; 71,000 compounds, 2% hits;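 also: potency is read from the fitted curve at half-maximal effect; % is scaled to controls: 0 for no effect and ±100 for the full control effect; actives lower thioflavin S fluorescence by blocking filaments or displacing dye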
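Tau 2 uM in ThS buffer dispensed; compound added; 60 uM ODS added (finals 1 uM tau, 30 uM ODS); 15 h 37 C; fluor ex450/em510.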
UbGFP stabilizer = ubiquitin-GFP accumulation via proteasome inhibition; Ubiquitin-GFP reporter cells, proteasome inhibition, GFP fluorescence; response scale: untreated = 0%, 10 µM MG-132 = 100%; Potency, µM (series often up to 45.9 µM), inactives show at the top dose activation (GFP accumulation), hits mostly activators; 67,000 tested, under 10 active; active = well fitted activation curve with a large enough effect, not every such curve was filed as active; inconclusive = small, poorly fitted or top-dose-only effect, or another doubt; inactive = no such curve, though single readings can be large or run the other way; also: potency is read from the fitted curve at half-maximal effect
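GFP accumulation read-out: laser plate cytometry counting ubiquitin(G76V)-GFP-expressing U2OS cells after 4 hr compound exposure at 37 °C. Titrations spanned 46 uM to 2.9 nM; 0% = basal, 100% = 10 uM MG-132; concentration-response curves fitted.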
Numbers without * were called inactive; ? = inconclusive; . = no result shown; ! = not active in a repeat; [ ] = another dose, or the depositor's remark. Compounds with a hit are over-represented: about 2.3% of the library has one in this group of screens. Unless noted, calls follow the shape of the dose curve; as a rule, active = well fitted curve in the direction sought with a large enough effect; inconclusive = small, poorly fitted or top-dose-only effect, or another doubt; inactive = no such curve, though single readings can be large; an effect the other way counts as inactive or inconclusive.

SMILES	ALOX15 inhib	GFP derepression	ALOX15B inhib	HBB splicing	Tau fil binding	UbGFP stabilizer
CCc1nc(Nc2ccc(N3CCN(C(C)=O)CC3)cc2)c2oc3ccccc3c2n1	-24%	-2%	4%	-1%[0.369 µM]	20µM*	.
CC1=C(/C=C/C(C)=C/C=C/C(C)=C/C(=O)Nc2ccc(O)cc2)C(C)(C)CCC1	?	.	-10%	-1%	3.2µM*	.
[Cu].[NH-][C@H](CC(=O)O)C(=O)O.[NH-][C@H](CC(=O)O)C(=O)O	-1%[11.4 µM]	-3%[9.22 µM]	-6%[11.4 µM]	0%[9.22 µM]	11%[11.4 µM]	5%[9.17 µM]
CCc1ccccc1N1CSC2=C(C#N)C(c3ccccc3F)CC(=O)N2C1 (centres undefined)	3.2µM*	-3%	10µM*	0%	30%	3%
C=C(CO)C1Cc2c(ccc3c2OC2COc4cc(OC)c(OC)cc4C2C3=O)O1 (centres undefined)	-2%[25.6 µM]	.	-14%	.	.	.
O=C1N=C(c2ccccc2)S/C1=C\c1cccs1	.	.	10µM*	.	.	.
CCn1c2ccccc2c2nc3cc(S(=O)(=O)N4CCOCC4)ccc3nc21	?	8%	-24%	0%[57.5 µM]	25µM*	-3%
c1ccc(-c2nnc(-c3c[nH]c4ccccc34)nc2-c2ccccc2)cc1	.	.	17%	.	.	.
CCN(CC)c1ccc(CN2CCCCCC2)cc1	.	.	35%	.	.	.
Nc1ccc(S(=O)(=O)NCc2nccs2)cc1	-5%[11.4 µM]	-3%[9.22 µM]	-4%[11.4 µM]	5%[9.22 µM]	-4%[11.4 µM]	-2%[9.17 µM]
Clc1ccc(CSc2ncnc3c2ncn3[C@@H]2CCCCO2)cc1	-2%[11.4 µM]	0%[9.22 µM]	-8%[11.4 µM]	1%[9.22 µM]	5%[11.4 µM]	0%[9.17 µM]
c1cncc(-c2cncnc2NC2CCNCC2)c1	32µM*	2%[9.22 µM]	4%	-1%	-17%	4%
CN(C)C(=O)c1ccc(-c2cc(NCc3cccnc3)ncn2)cc1	30%	-3%[9.22 µM]	-8%	1%	-2%	3%
COCCn1c(=O)c(-c2cccc(C#N)c2)nc2cnc(OCc3ccccc3)nc21	2%	0%[9.22 µM]	5%	0%	25µM*	5%
Cc1cc(=O)oc2c(OS(C)(=O)=O)c(OS(C)(=O)=O)ccc12	4%[11.4 µM]	0%[9.22 µM]	-6%[11.4 µM]	0%[9.22 µM]	3%[11.4 µM]	-6%[9.17 µM]
CCN1C(=O)/C(=C2/C=CC=CN2C)OC1=S	-3%[11.4 µM]	-2%	-1%	-5%[0.0738 µM]	4%[11.4 µM]	-1%[9.17 µM]
CN1CCN(c2ccnc(-c3ccoc3)n2)CC1	16µM*	-3%[9.22 µM]	?	1%	-11%	-8%
CC(=O)Nc1cccc(C(=O)Oc2cccc(C)c2)c1O	16µM*	0%	0%	0%	-5%	5%
N#CC1=C(N)SC(N)=C(C#N)C1c1cccc(Oc2ccccc2)c1	5µM*	-2%	?	0%[9.22 µM]	-4%	-7%
COc1cccc(Cn2c(=O)c(-c3ccccc3)nc3cnc(N4CCNCC4)nc32)c1	4%	-6%[9.22 µM]	36%	0%	-1%	1%
COc1ccc(CCn2c(=N)c(C(=O)N3CCN(C)CC3)cc3c(=O)n4ccccc4nc32)cc1	-15%	-2%	-9%	0%[0.369 µM]	16µM*	.
Cc1noc(NC(=O)Nc2ccccc2F)c1C#N	7%[11.4 µM]	-8%[9.22 µM]	3%[11.4 µM]	0%[9.22 µM]	1%[11.4 µM]	1%[9.17 µM]
COc1ccc(-c2c3c(=O)n(C)c(=O)n(C)c3c3nnc4ccccc4n23)cc1	8%	?	.	6%	51%	?
N[C@@H](Cc1[nH]nc2ccccc12)C(=O)O	12%[11.4 µM]	1%[9.22 µM]	5%[11.4 µM]	0%[9.22 µM]	10%[11.4 µM]	0%[9.17 µM]
O=C(O)CCCC[C@@H]1SC[C@H]2NC(=O)N[C@H]12	.	0%[9.22 µM]	.	.	?	-2%
CN1CCN(c2ccnc(-c3cccnc3)n2)CC1	-1%	0%[9.22 µM]	-2%	1%	-1%	-5%
Cc1cc(-c2csc(NC(=O)c3cc4ccccc4o3)n2)c(C)n1C	?	0%	.	0%[57.5 µM]	10µM*	0%
